Pf Dd2 inh = Plasmodium falciparum Dd2 growth inhibition. AID 1347417. P. falciparum Dd2 growth, SYBR Green, 72 h. Potency, µM (highest dose often 28.9 µM), actives largely listed as inhibitors. actives 4.3% (n = 120,000); active = well fitted inhibition curve with a large enough effect; also: nearly all actives have a fitted effect of over 65% in size
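Readout: SYBR Green fluorescence, 485 nm excitation, 535 nm emission, after ~16 h lysis at 37C. Before that, Dd2-infected red cells (2.5% hematocrit) grew 72 h with compound, 29 uM top final concentration.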
Each line names hits and unclear results; the compound was inactive in the other large screens. This excerpt belongs to a sample that is enriched for hits.

CCOC(=O)c1[nH]c2c(c1Cc1ccccc1C)C(=O)CC(c1cc(OC)ccc1OC)C2 (stereo not drawn)	Pf Dd2 inh 5µM
COc1ccc(OC)c(NC(=O)C2CCN(C(=O)N3CC4CC(C3)[C@H]3CCCC(=O)N3C4)CC2)c1 (stereo partly drawn)	none
COc1ccc(C(=O)NCC(=O)N2CCCCCCNC(=O)CC2c2ccccc2)c(OC)n1 (stereo not drawn)	Pf Dd2 inh 8.9µM
COc1ccccc1C1CNC(=O)c2nc(CCN3CCC(C)CC3)[nH]c2C1 (stereo not drawn)	none
CC(C)N1CC[C@H](c2nc3ccc(C#N)cc3[nH]2)C1	none
O=C(N1CCCCC1)N1CCN([S+](=O)([O-])c2ccc(Cl)nc2)C(=O)C1	none
COc1ccc(CCC(=O)N2CCC[C@H]2c2nc(-c3ccc(OC)c(OC)c3)no2)cc1	none
CN(Cc1cccc(C(=O)Nc2cccc(C#N)c2)c1)CC1COCCO1 (stereo not drawn)	none
